Test results as given in the supplement of paper PMC10681739.

What was measured:
ETS1 [1] = molecular target: T1, ETS1 (UniProt P14921); experiment: ETS1 binding intensity (PBM fluorescence), ETS1 alone (arbitrary fluorescence units); higher = stronger binding; conditions: ETS1 concentration 1 nM; RUNX1 concentration 0 nM
T1 sequence: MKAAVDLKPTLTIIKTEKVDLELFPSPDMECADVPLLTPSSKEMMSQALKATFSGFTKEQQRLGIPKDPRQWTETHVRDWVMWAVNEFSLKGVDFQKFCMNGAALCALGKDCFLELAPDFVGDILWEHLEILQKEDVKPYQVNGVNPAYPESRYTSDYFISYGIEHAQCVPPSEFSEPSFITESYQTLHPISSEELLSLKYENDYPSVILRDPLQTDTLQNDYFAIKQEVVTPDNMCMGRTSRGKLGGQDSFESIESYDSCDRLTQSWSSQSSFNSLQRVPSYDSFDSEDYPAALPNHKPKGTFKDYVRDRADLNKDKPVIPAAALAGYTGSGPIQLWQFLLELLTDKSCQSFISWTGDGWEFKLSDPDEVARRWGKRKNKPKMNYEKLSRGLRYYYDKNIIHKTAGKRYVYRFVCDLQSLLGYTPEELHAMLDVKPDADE

RUNX1 [2] = molecular target: RUNX1 (UniProt Q01196); experiment: RUNX1 binding intensity (PBM fluorescence), RUNX1 alone (arbitrary fluorescence units); higher = stronger binding; conditions: RUNX1 concentration 2 nM; ETS1 concentration 0 nM
RUNX1, sequence (Q01196 whole entry): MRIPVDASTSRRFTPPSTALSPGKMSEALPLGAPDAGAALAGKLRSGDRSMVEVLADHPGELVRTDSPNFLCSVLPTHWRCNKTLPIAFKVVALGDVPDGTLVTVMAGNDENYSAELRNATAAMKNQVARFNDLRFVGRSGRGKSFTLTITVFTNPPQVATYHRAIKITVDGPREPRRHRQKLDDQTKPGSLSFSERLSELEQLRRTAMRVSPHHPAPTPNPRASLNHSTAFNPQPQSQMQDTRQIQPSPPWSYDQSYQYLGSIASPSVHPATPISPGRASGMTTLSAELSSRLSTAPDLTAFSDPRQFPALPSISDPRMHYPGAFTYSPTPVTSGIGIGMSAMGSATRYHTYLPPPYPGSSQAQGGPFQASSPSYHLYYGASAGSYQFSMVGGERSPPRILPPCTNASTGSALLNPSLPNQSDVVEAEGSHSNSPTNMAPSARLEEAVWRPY
Description: (§1)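 Cooperative gcPBM on 36-bp genomic probes with neighbouring ETS1 and RUNX1 sites. Recombinant human RUNX1 (2 nM) was incubated alone or with ETS1 (25 nM) and detected with anti-RUNX1 antibody plus Alexa488 secondary. Values are medians over 4 replicate spots; the RUNX1+ETS1 data were normalised to the RUNX1-only data. The probes sit in constant array flanks that are not printed.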

ETS1 [3] = molecular target: T1, ETS1; experiment: ETS1 binding intensity (PBM fluorescence) in presence of RUNX1, normalised to ETS1-only experiment (arbitrary fluorescence units); higher = stronger binding; conditions: ETS1 concentration 1 nM; RUNX1 concentration 25 nM
RUNX1 [4] = molecular target: RUNX1 (UniProt Q01196); experiment: RUNX1 binding intensity (PBM fluorescence) in presence of ETS1, normalised to RUNX1-only experiment (arbitrary fluorescence units); higher = stronger binding; conditions: RUNX1 concentration 2 nM; ETS1 concentration 25 nM
Description: as §1
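Throughout, for RUNX1 binding intensity (PBM fluorescence) in presence of ETS1, normalised to RUNX1-only experiment: Full-length recombinant human ETS1 or RUNX1 bound to double-stranded 36-bp genomic probes on microarrays, detected by protein-specific primary antibody and Alexa488 secondary, spot fluorescence as median of four replicate spots.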
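Throughout, for RUNX1 binding intensity (PBM fluorescence), RUNX1 alone: Full-length recombinant human RUNX1 bound to double-stranded 36-bp genomic probes on a high-density microarray, scored as Alexa488 fluorescence per spot via anti-RUNX1 antibody, median of four replicate spots.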

| Sequence | ETS1 binding intensity (ETS1 [1]) | RUNX1 binding intensity (RUNX1 [2]) | ETS1 binding intensity (ETS1 [3]) | RUNX1 binding intensity (RUNX1 [4]) |
| --- | --- | --- | --- | --- |
| CTCCACCGGATGCAGCAATGAAGGCCGCAGGAATGG | 3160 | 712 | 3990 | 1130 |
| GGGACGGGGAGGGCAGGATGTGGTCGCTCTTCCCTC | 3320 | 822 | 9330 | 1750 |
| TAGGCTGAAGACTTCCGCCCCGCAGAGGACTTGCCT | 1040 | 839 | 974 | 1170 |
| ACTAGAAGCGGAAGTAGTTGTGGGCGCCTTTGCAAC | 5720 | 662 | 7470 | 1410 |
| TGTCCACCTCTACGGAAGTGCGCCGCAGTCCGCCAG | 1620 | 792 | 2370 | 908 |
| AAGGGAGCCGCCCGGAAACCGCGCGGCAAAGATGCC | 1560 | 734 | 2940 | 1050 |
| ACGGTGTGTCTCATTTCCTGTGGGTAACAGGCACCA | 2120 | 935 | 3240 | 1720 |
| TTTGTCATATCAACAGGATGTGGTTCTCCCCTGGTT | 6920 | 905 | 10700 | 1530 |
| CAGCACGCAGGAAGCACATGTGGTGGGGCTCTTCCA | 674 | 742 | 759 | 1030 |
| TGAGTCACAGAGACAGGATGTGGTGCAGGGGGTATT | 7580 | 718 | 13500 | 1030 |
| ACCAGAAGCACTGCAGGATGTGGTATCAAGACGCCT | 2250 | 774 | 6680 | 1160 |
| CTCCTCCCCCACTTCCTATTTTTACCGCAGTTGCAC | 752 | 4960 | 1340 | 7610 |
| TTGACCCGGACGTGGACAAAAGACCGCAAAGGACGC | 806 | 1100 | 3090 | 1540 |
| CTCCTTCCTGATCGGGCAGGAACTAACCACAGGAGG | 1060 | 825 | 2480 | 1130 |
| CAGGGTGTCGGCTTCCGGCGGTTGCCCACTTTCGGC | 1100 | 763 | 1090 | 1790 |
| TTTGCTGCAGAAGGATGTGGTTTATTCAGGTTTGAC | 676 | 932 | 3620 | 1270 |
| AGAAGGCGCCGGAAGTGGTCCCGCAGAGGCGGGGTG | 8990 | 725 | 14100 | 2500 |
| CCTGGGCAAGGCCGGATGCCTGTGGCTTCCAGGCTG | 2880 | 685 | 3350 | 1060 |
| CTGTCCCTAGCAGGATGTGGTTTGCACATTGCTGCT | 3220 | 962 | 12500 | 4600 |
| ACAAGAGGAAGTGAGTCTACCCATGATGCGGTCACA | 707 | 891 | 4460 | 1440 |
